Data on 39 compounds can be found in PubChem BioAssay (NCATS).

Where “and” joins values, the source holds several entries; their conditions need not be identical. Identical values can stand only once. Inconclusive results are not listed. A call without a number means that no potency is given here. Unmarked numbers belong to inactive results. Calls of active or inactive are those of the source. Calls follow the shape of the dose curve; as a rule, active = well fitted inhibition curve with a large enough effect; inconclusive = small, poorly fitted or top-dose-only effect; inactive = no such curve, though single readings can be large or run the other way. *1 amine or outer side, *2 acyl side, *3 side chain or, on linkers, in order; H or OH if unused. Where a SMILES comes first, the peptide text is derived from it. [ ]: non-standard residue; d: D form. X4 = CC(C)=CCc1cc(C(O)C(N[*:1])C(=O)[*:2])ccc1O
Potency is read from the fitted curve at half-maximal effect.

The nature of this assay: Primary qHTS for inhibitors of nuclear receptor binding SET domain protein 2 (NSD2) in an RCH-ACV wild type WT cells (2C) (AID 1645877). Also: nearly all actives have a fitted effect of over 70% in size. To be noted: RCH-ACV (leukaemia line) NSD2 WT (2C) viability, CellTiter-Glo, 72 h; series mostly up to 44.9 µM.
As for `O=C(O)C(O[C@@H]1O[C@H](CO[C@@H]2O[C@H](CO)[C@@H](O)[C@H](O)[C@H]2O)[C@@H](O)[C@H](O)[C@H]1O)c1ccccc1` (some centres undefined), the Potency entry was “inactive”.
As to `O=C(CC(c1ccccc1)c1ccccc1)N1CCN(C(c2ccccc2)c2ccccc2)CC1`, the Potency is 8.17 µM (active).
Still for that read-out and setting: the result for `CS(=O)(=O)N(CC(=O)NCC1CC1)c1cc(C(F)(F)F)ccc1Cl` reads “inactive”; that for `CCOc1cc(C(=O)N2CCC(N3CCN(C)CC3)CC2)ccc1Nc1ncc2c(n1)N(C1CCCC1)c1ccccc1C(=O)N2C`, 1.29 µM (active) and 1.66 µM (active).
In the case of `Cc1cc(C(=O)Nc2cccc(C(=O)Nc3cccc(C(F)(F)F)c3)c2)on1`, the Potency result is “inactive”.
On to `O=C(CCc1nnc2n(Cc3ccc(Cl)cc3)c(=O)c3ccccc3n12)NCCC1=CCCCC1`, for which the Potency result is “inactive”.
For the compound `CC(C)=CCC[C@](C)(O[C@@H]1O[C@H](CO)[C@@H](O)[C@H](O)[C@H]1O)[C@H]1CC[C@]2(C)[C@@H]1[C@H](O)CC1[C@@]3(C)CC[C@H](O)C(C)(C)C3[C@@H](O[C@@H]3O[C@H](CO)[C@@H](O)[C@H](O)[C@H]3O)C[C@]12C` (some centres undefined), the Potency result was “inactive”.
Take `CC(C)(C)c1ccc(S(=O)(=O)NCc2ccc(C(=O)Nc3cccnc3)cc2)cc1`: the Potency was 0.163 µM (active).
With `C[C@@H]1C[C@H]2O[C@@H]2/C=C\C=C\C(=O)Cc2c(Cl)c(O)cc(O)c2C(=O)O1`, the Potency was 275 nM (active) and 640 nM (active).
As to `C=C1CC2C(C)(CCC(=O)O)C(C(C)(C)O)CCC2(C)C2C(=O)OC(C)(C(=O)OC)C(=O)C12C` (centres undefined), the Potency result was “inactive”.
In the case of `O=C(O)CC1CCC(c2ccc(-c3ccc4nc(C(=O)NCc5ccc(OC(F)(F)F)cc5)cn4c3)cc2)CC1` (centres undefined), the Potency entry was “inactive”.
Consider `O=C1NC(Cc2c[nH]c3ccccc23)C(=O)NC1Cc1cnc[nH]1` (centres undefined), for which the Potency result is “inactive”.
Turning to `COc1ccc(Cl)c(Nc2nc3ccccc3nc2NS(=O)(=O)c2cccc(NC(=O)C(C)(C)N)c2)c1`, the Potency was 4.09 µM (active) and 8.33 µM (active).
On the same count and under the same terms, for `CC(=O)O[C@@H]1C[C@H](O)[C@@]23CO[C@H](O)[C@]1(C)C2C[C@@H](O)[C@]1(C)C3C(=O)[C@H](OC(C)=O)[C@@]2(C)[C@H](c3ccoc3)C[C@H]3O[C@]321` (some centres undefined) the value was 0.0216 µM (active).
As to `COc1ccc(-c2ccc(-c3cn(C(=O)N4CCCCC4c4ccccc4)nn3)cc2)cc1` (centres undefined), the Potency result was “inactive”.
The same measure, in the same setting: for `CC1=C(C(=O)O)/C(=C/CO[C@@H]2O[C@H](COC(=O)/C=C/c3ccc(O)cc3)[C@@H](O)[C@H](O)[C@H]2O)C(O)C1` (some centres undefined) the value was “inactive”.
With `O=C(Nc1ccn[nH]1)c1c(F)cccc1F`, the Potency entry was “inactive”.
Still for that read-out and setting: for `CCOc1cc(C)c(Cl)cc1S(=O)(=O)n1cnc2ccccc21` the value was “inactive”.
As for `C[C@@H]1C(=O)O[C@H]2C[C@]34[C@H]5C[C@@H](C(C)(C)C)[C@]36[C@@H](OC(=O)[C@H]6O)O[C@]4(C(=O)O5)[C@]21O`, the Potency entry was “inactive”.
In the case of `COc1ccc([C@H]2CNC(=O)C2)cc1OC1CCCC1`, the Potency result is “inactive”.
Same read-out and setting: for `CC(C)[C@@H]1C(=O)N(S(C)(=O)=O)[C@@H]2CCN(C(=O)/C=C/CN3CCCCC3)[C@H]21` the value was “inactive”; for `CC1(C)CC[C@]2(C(=O)O[C@@H]3O[C@H](CO)[C@@H](O)[C@H](O)[C@H]3O)CC[C@]3(C)C(=CCC4[C@@]5(C)C[C@@H](O)[C@H](O)[C@](C)(C=O)C5CC[C@]43C)[C@@H]2[C@@H]1O` (some centres undefined), “inactive”; for `O=C(Nc1c(-c2cccs2)nc2ccccn12)c1ccc(Cl)cc1`, “inactive”.
For `CC1CC[C@]2(C(=O)O)CC[C@]3(C(=O)O)C(=CCC4[C@@]5(C)CC[C@H](O[C@@H]6O[C@H](CO)[C@@H](O)[C@H](O)[C@H]6O)C(C)(C)C5CC[C@]43C)C2C1C` (some centres undefined), the Potency result is “inactive”.
Same read-out and setting: the result for `C[C@H]1CC(=O)Nc2cccc(-c3cnn(C(C)(C)C)c3)c2N1` reads “inactive”; that for `CC12CCC(OC3OC(CO)C(O)C(OC4OC(CO)C(O)C(O)C4O)C3O)CC1CCC1C2CCC2(C)/C(=C3/COC(=O)C3)CCC12O` (centres undefined), “inactive”.
Turning to `NC(=O)[C@H]1CCS[C@@H]2C[C@]3(CCCN3C(=O)Cc3ccc(NC(=O)COc4ccc(Cl)cc4Cl)cc3)C(=O)N12`, the Potency was 5.25 µM (active).
For `O=C(O)CC(=O)OC[C@H]1O[C@@H](Oc2ccc3c(c2)OC[C@H]2c4cc5c(cc4O[C@@H]32)OCO5)[C@H](O)[C@@H](O)[C@@H]1O`, the Potency result was “inactive”.
As to `COC(=O)C1=CO[C@@H](O[C@@H]2O[C@H](CO)[C@@H](O)[C@H](O)[C@H]2O)[C@@H]2[C@@](C)(O)[C@@H](OC(=O)/C=C/c3ccc(O)cc3)C[C@]12O`, the Potency result is “inactive”.
For the compound `CC(C)=CCc1cc(C(O)C2NC(=O)CNC(=O)C(Cc3c[nH]c4ccccc34)NC(=O)C3CCCN3C(=O)CNC(=O)C(C(C)C)NC(=O)CNC2=O)ccc1O` (centres undefined) (cyclo(G[X4]GVGPW); configuration not given here), the activity change, negative = cell killing is -18.5% [at 9.23 µM].
For `C[C@@H]1CN(Cc2ccccc2)C[C@H]1c1nc2c(cnn2C2CCOCC2)c(=O)[nH]1`, the Potency entry is “inactive”.
On to `C=C[C@]1(C)C=C2CCC3C(C)(CCC[C@@]3(C)C(=O)O)C2CC1` (some centres undefined), for which the Potency result is “inactive”.
For the compound `C=CC(C)(CC/C=C(\C)C(=O)OC)OC1OC(COC(=O)CC(C)(O)CC(=O)O)C(OC2OC(CO)C(O)C(O)C2O)C(O)C1O` (centres undefined), the Potency entry was “inactive”.
Take `O=C(NCc1cccc(O)c1)Nc1nc(-c2ccncc2)cs1`: the Potency was 2.35 µM (active).
Regarding `C[C@@H]1CC[C@]2(C(=O)O[C@@H]3O[C@H](CO)[C@@H](O)[C@H](O)[C@H]3O)CC[C@]3(C)C(=CCC4[C@@]5(C)C[C@@H](O)[C@H](O)[C@](C)(C(=O)O)C5CC[C@]43C)[C@@H]2[C@]1(C)O` (some centres undefined), the Potency entry was “inactive”.
As to `COC(=O)CC(O)CC(O)/C=C/c1c(C)ccc2c1C(O)CC(C)C2` (centres undefined), the Potency entry was “inactive”.
Regarding `O=C1OCc2cc3cccc(O[C@@H]4O[C@H](CO)[C@@H](O)[C@H](O)[C@H]4O)c3c(O)c21`, the Potency entry was “inactive”.
As for `C=C1C[C@@]23CCC4[C@@](C)(CCC[C@@]4(C)C(=O)OC)C2CC[C@@H]1C3` (some centres undefined), the Potency entry was “inactive”.
The same measure, in the same setting: for `CC1(C)C2CC=C(COC3OC(COC4OCC(O)(CO)C4O)C(O)C(O)C3O)C1C2` (centres undefined) the value was “inactive”.
